Reference: PubChem BioAssay AID652048 (National Center for Advancing Translational Sciences (NCATS), 2013)
Several values for one entry are separate records, joined by “and”; a condition that tells them apart may be missing. Equal entries are not always repeated. The whole screen tested about 410,000 compounds, of which about 2,400 (0.59%) were called active. Cut-off read from the data, not from the text of the source: active = max activation above about 30%; inactive = the rest. Only a selection was taken, and actives are over-represented in it overall. The source holds several records for some structures; these can differ, active in one and inactive in another.
Note: 0% is about no effect.

These compounds were tested against D(3) dopamine receptor (Homo sapiens) (UniProt P35462) (assay: qHTS of D3 Dopamine Receptor Agonist: qHTS). Conditions: D3R DiscoveRx beta-arrestin cells, luminescence, 90 min; stronger effect = higher value.
D(3) dopamine receptor (Homo sapiens), sequence (P35462 whole entry, looked up): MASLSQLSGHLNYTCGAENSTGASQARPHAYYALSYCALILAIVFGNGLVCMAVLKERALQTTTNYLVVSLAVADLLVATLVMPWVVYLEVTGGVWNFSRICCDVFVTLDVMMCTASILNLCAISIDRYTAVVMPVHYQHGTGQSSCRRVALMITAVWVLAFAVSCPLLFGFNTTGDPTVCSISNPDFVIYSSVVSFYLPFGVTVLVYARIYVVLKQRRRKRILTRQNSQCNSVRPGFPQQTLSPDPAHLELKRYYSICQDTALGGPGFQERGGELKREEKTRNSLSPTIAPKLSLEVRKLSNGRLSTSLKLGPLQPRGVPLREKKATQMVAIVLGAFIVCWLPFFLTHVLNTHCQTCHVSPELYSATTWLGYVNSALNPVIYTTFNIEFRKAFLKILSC
In short: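 Agonist-mode cell screen: cells plated at 1500/well and incubated overnight at 37 °C, then exposed to library compounds for 90 min at 37 °C. Detection reagent was added for 30–60 min at room temperature, and luminescence was read.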
With `O=C(Nc1ncccc1O)c1ccc(S(=O)(=O)N2CCCC2)cc1` the max activation was 1.73% (inactive). In the case of `CCOc1cccc(NC(=O)c2ccc(F)c(S(=O)(=O)N(CC)c3cccc(C)c3)c2)c1`, the max activation was 6.21% (inactive). For `Cc1ccc(CCNC(=O)C2CCN(c3nnc(-n4cccc4CNc4ccc(C)cc4)s3)CC2)cc1`, the max activation was 56.2% (active). In the case of `COc1cc(CN(C(=O)c2ccccc2Br)c2ccccn2)cc(OC)c1OC`, the max activation was -5.51% (inactive). For `CCC(=O)N1c2ccccc2CC1C(=O)N1CCN(c2ccccc2)CC1` (stereo not drawn), the max activation was 0.179% (inactive). For `COc1ccccc1CNS(=O)(=O)c1cc(Br)cc2c1N(C(C)=O)C(C)C2` (stereo not drawn), the max activation was -15.9% (inactive). With `CCOc1ccccc1NC(=O)CCn1cnnn1` the max activation was 4.34% (inactive). In the case of `c1ccc2cc(C3=NCCN3)ccc2c1`, the max activation was -15.2% (inactive). With `Cc1ccc(-n2nc(CO)c(C(=O)NCCc3ccccc3)n2)cc1` the max activation was 1.72% (inactive). `CCC(=O)N1CCc2cc(Br)cc(S(=O)(=O)NCc3ccc(Cl)cc3)c21` was tested, and the max activation was -15.3% (inactive). In the case of `COc1ccccc1/C=C/C1=NC(=C\N(C)C)/C(=O)O1`, the max activation was -12.1% (inactive). For `Cc1ccc(-c2nc3cccc(C)n3c2Nc2ccc3c(c2)OCCO3)cc1`, the max activation was -6.45% (inactive). `COc1ccc(-c2nc3cnccn3c2NC2CCCCC2)cc1-c1cccc(Cl)c1` was tested, and the max activation was 7.25% (inactive) and 47.9% (active). In the case of `CCSc1nnc2c(n1)OC(c1ccc(OCC(=O)O)cc1)Nc1ccccc1-2` (stereo not drawn), the max activation was 6.71% (inactive). In the case of `COc1cc(C(=O)N2CCN(C/C=C/c3ccccc3)CC2)cc(OC)c1C`, the max activation was 49.9% (active). `Cc1cccc(CNC(=O)c2cnc3sc(N4CCCCC4)nn3c2=O)c1` was tested, and the max activation was 6.54% (inactive). In the case of `CC1=C(/C=C/C(C)=C/C=C/C(C)=C/C=C/C=C(C)/C=C/C=C(C)/C=C/C2=C(C)CCCC2(C)C)C(C)(C)CCC1`, the max activation was -12.4% (inactive). `Cc1ccccc1-n1c(SCC(=O)Nc2cccc3ccccc23)nc(O)cc1=O` was tested, and the max activation was 0.0019% (inactive). For `COc1cc(CNCc2ccc3c(c2)OCO3)c([N+](=O)[O-])cc1OC`, the max activation was -8.17% (inactive). For `CSc1ncnc2c1ncn2CC(=O)C1CCC2C3CCC4=CC(=O)CCC4(C)C3CCC12C` (stereo not drawn), the max activation was 53.2% (active). In the case of `COc1ccc(C)cc1Nc1nc2ccccc2c2nnc(C)n12`, the max activation was 8.25% (inactive). For `NC(=O)c1ncn([C@@H]2O[C@H](CNCc3cnc(N4CCOCC4)s3)[C@@H](O)[C@H]2O)n1`, the max activation was 0% (inactive). For `CCN(CCCNC(=O)c1c(C)oc2ncn(CC(C)C)c(=O)c12)Cc1ccccc1`, the max activation was -16.4% (inactive). In the case of `COc1ccc2cc(CNc3ccc(OC)c(OC)c3)c(=O)n(CC(=O)Nc3ccccc3F)c2c1`, the max activation was 2.84% (inactive). In the case of `Cc1cccc2nc(CSc3nc4[nH]ncc4c(=O)n3-c3cccc(Cl)c3)cc(=O)n12`, the max activation was 32.7% (active). With `Cc1oc2ncnc(N3CCCCC3)c2c1C(=O)N1CCN(c2cccc(Cl)c2)CC1` the max activation was -5.06% (inactive). `Cc1noc(C)c1S(=O)(=O)N1CCCC(C(=O)Nc2nccs2)C1` (stereo not drawn) was tested, and the max activation was 2.46% (inactive). `Cc1cccc(NC(=O)c2nc[nH]c2C(=O)NCC(=O)OCc2ccccc2)c1` was tested, and the max activation was 74.4% (active). For `COc1ccc(C(=O)NC(=S)Nc2ccccc2N2CCN(S(C)(=O)=O)CC2)cc1OC`, the max activation was 34.6% (active). In the case of `COc1ccc(S(=O)(=O)NCCSc2nnnn2-c2ccccc2)cc1`, the max activation was -5.06% (inactive). In the case of `Cc1c(-c2nsc(NC(=O)c3cccc(Cl)c3)n2)nnn1-c1ccccc1C(F)(F)F`, the max activation was -0.907% (inactive). For `FCOC(C(F)(F)F)C(F)(F)F`, the max activation was 9.08% (inactive). In the case of `CCC(C)c1ccc(O)c(/C=N/O)c1` (stereo not drawn), the max activation was -1.03% (inactive). `O=C(CCn1ccc2cc(S(=O)(=O)N3CCCC3)ccc21)NCc1cccc(Cl)c1` was tested, and the max activation was -1.61% (inactive). For `Cc1cc(C)cc(Nc2ncnc3onc(-c4ccc(F)cc4)c23)c1`, the max activation was 9.02% (inactive). In the case of `CC1(C)SC2C(NC(=O)COc3ccccc3)C(=O)N2C1C(=O)O` (stereo not drawn), the max activation was 2.21% (inactive) and 6.06% (inactive). In the case of `CS(=O)(=O)NC(=O)CCC/C=C\C[C@H]1C(=O)C[C@@H](O)[C@@H]1/C=C/[C@H](O)COc1ccccc1`, the max activation was -14.2% (inactive). In the case of `Nc1nc(/C(=C/CC(=O)O)C(=O)N[C@@H]2C(=O)N3C(C(=O)O)=CCS[C@H]23)cs1`, the max activation was 4.45% (inactive). `COc1cc(-c2nnc(NC(=O)CS(=O)(=O)c3ccc(Cl)cc3)o2)cc(OC)c1OC` was tested, and the max activation was -1.85% (inactive). `O=C(NCCN1C(=O)S/C(=C\c2cccnc2)C1=O)c1ccc(S(=O)(=O)N2CCCC2)cc1` was tested, and the max activation was 31.1% (active). In the case of `Cc1ccc(Nc2ccc3cc(S(=O)(=O)N4CCCCC4)ccc3n2)cc1F`, the max activation was 3.49% (inactive). With `CCCN(CCc1ccccc1)C1CCc2c(O)cccc2C1` (stereo not drawn) the max activation was 110% (active). In the case of `O=C(CC[C@H]1O[C@@H](n2ccc(=O)[nH]c2=O)[C@H](O)[C@@H]1O)N[C@H](Cc1ccccc1)C(=O)NCc1ccco1`, the max activation was 13.5% (inactive). For `N#CCSc1nc2ccc(N3CCOCC3)cc2c(=O)n1CCc1ccccc1`, the max activation was 3.32% (inactive). In the case of `CN1CC[C@H](c2c(O)cc(O)c3c(=O)cc(-c4ccccc4Cl)oc23)[C@H](O)C1`, the max activation was 6.48% (inactive). In the case of `Cc1ccc(NC(=O)CN(C)C(=O)Cn2nnc(-c3ccccc3)n2)cc1`, the max activation was 5.42% (inactive). In the case of `Cc1onc(-c2ccc(F)cc2F)c1C(=O)Nc1cccc(C(F)(F)F)c1`, the max activation was -14.1% (inactive). With `Cc1ccc(C(=O)Nc2ccc(OCc3cc(=O)n4c5c(sc4n3)CCCC5)cc2)cc1` the max activation was -4.47% (inactive). `O=C(CN1CCN(c2ccccn2)CC1)NCc1cccs1` was tested, and the max activation was -2.33% (inactive). For `Cc1ccc(C)c(N2CCN(Cc3nnc(-c4ccccc4)o3)CC2)c1`, the max activation was -22.5% (inactive). With `O=C1CCC(=O)N(O)CCCCCNC(=O)CCC(=O)N(O)CCCCCNC(=O)CCC(=O)N(O)CCCCCN1` the max activation was 65.3% (active). With `O=C(c1ccc(Br)o1)N1CCN(CCOc2ccccc2)CC1` the max activation was 54.7% (active). `CC(=O)O[C@H]1CC[C@@]2(C)C(=CC[C@@H]3[C@@H]2CC[C@]2(C)C(c4cccnc4)=CC[C@@H]32)C1` was tested, and the max activation was 6.91% (inactive). With `Cc1ccccc1Nc1nc(N)nc(COC(=O)CCC(=O)c2ccc(F)cc2)n1` the max activation was 2.22% (inactive). With `COc1ccc(Cl)cc1NC(=O)Cn1c(=O)c2ccccc2n2nncc12` the max activation was -7.09% (inactive). With `COc1cc(Cl)c(NC(=O)C(NS(=O)(=O)c2cccs2)C(C)C)c(OC)c1` (stereo not drawn) the max activation was 6.54% (inactive). With `CCc1ccc(-n2nnc(-c3nc(-c4ccccc4)no3)c2C)cc1` the max activation was 6.45% (inactive). In the case of `COc1ccc(-n2nnc(-c3nsc(NC(=O)c4ccc(C)c(C)c4)n3)c2C)cc1Cl`, the max activation was 41.8% (active). For `COc1ccc([C@H]2CC(=O)C=C(c3ccc(CO)cc3)C2)cc1`, the max activation was 10.9% (inactive). For `CCOC(=O)c1cc(-c2sc(NC(=O)c3ccccc3)nc2C)n(Cc2ccccc2)n1`, the max activation was 8.04% (inactive). In the case of `CC(Oc1ccccc1)C(=O)N[C@@H]1C(=O)N2[C@@H]1SC(C)(C)[C@@H]2C(=O)O` (stereo partly drawn), the max activation was 8.72% (inactive). `Cc1oc2ccc(O)c(CN3CCCCC3)c2c1C(=O)Nc1cccc(C(F)(F)F)c1` was tested, and the max activation was 0.725% (inactive). In the case of `Cc1cccc(NC(=O)Cn2c(=O)n(CCC(C)C)c(=O)c3cccnc32)c1`, the max activation was -14.3% (inactive). In the case of `Cc1oc2c(C)c3oc(=O)c(CC(=O)N[C@@H](CC(C)C)C(=O)N[C@@H](Cc4ccccc4)C(=O)O)c(C)c3cc2c1C`, the max activation was 11.4% (inactive). In the case of `CO/N=C(\C(=O)N[C@@H]1C(=O)N2C(C(=O)O)=C(C[N+]3(C)CCCC3)CS[C@H]12)c1csc(N)n1`, the max activation was 2.02% (inactive). `COc1ccccc1-n1c(=S)[nH]c2c(sc(=S)n2-c2ccc(C)cc2C)c1=O` was tested, and the max activation was 37.7% (active). In the case of `CC(CCc1ccccc1)NC(=O)c1cnc(Cl)c(Cl)c1` (stereo not drawn), the max activation was -0.183% (inactive). `Cc1cccc(NC(=O)N2CCC(CN3CCc4ccccc4C3)CC2)c1C` was tested, and the max activation was -18.9% (inactive). With `CN(Cc1ccccc1)C(=O)c1cccc(C(=O)N(C)Cc2ccccc2)c1` the max activation was 115% (active). In the case of `Cc1cc(C)cc(C(=O)N(CCc2ccccc2)C2=CC3CCC(C2)N3C)c1` (stereo not drawn), the max activation was -13.4% (inactive). In the case of `CCc1nc2c(cnn2-c2ccc(C)cc2)c(=O)n1-c1ccc(C)cc1`, the max activation was 0.0293% (inactive). With `O=C(/C=C/c1cccc(F)c1)NC1CC1` the max activation was 7.01% (inactive). With `CC(C)=CCc1c(O)c(CC=C(C)C)c2occ(-c3ccc(O)cc3)c(=O)c2c1O` the max activation was 84.1% (active). In the case of `Cc1c(NS(=O)(=O)c2ccc(Cl)cc2)c(=O)n(-c2ccccc2)n1C`, the max activation was 0.215% (inactive). In the case of `Cc1noc(C)c1C(=O)NC(C)c1ccc2c(c1)OCO2` (stereo not drawn), the max activation was 17.7% (inactive). `CCCCC(NS(=O)(=O)c1ccc(C)cc1)C(=O)Oc1ccc2c3c(c(=O)oc2c1)CCC3` (stereo not drawn) was tested, and the max activation was 51.9% (active). For `CCN1C(=NCCc2cccnc2)N[C@@H](c2ccccc2)C(C(=O)OC)=C1C`, the max activation was -55.8% (inactive). `COc1ccc(NC(C)=O)cc1NC(=O)CN1CCN(c2ccc(F)cc2)CC1` was tested, and the max activation was 3.91% (inactive). `CCS(=O)(=O)N1CCC(N2CCN(c3ccccc3)CC2)CC1` was tested, and the max activation was 64.6% (active). In the case of `Cc1ccccc1CN1CCC(CNC(=O)c2cc3ccc4cccnc4c3[nH]2)CC1`, the max activation was -21.1% (inactive). `Cc1cc(C)c(NC(=O)Cn2c(SCC(=O)NCc3ccccc3)nc3ccccc32)c(C)c1` was tested, and the max activation was -11.4% (inactive). With `CC1(C)OC[C@@H](COC(=O)CCc2ccc(OC[C@@H](O)CNCCNC(=O)N3CCOCC3)cc2)O1` the max activation was -23.2% (inactive) and -20.2% (inactive). `CCc1cccc(-n2nnc(-c3nsc(NC(=O)c4ccc(C)cc4)n3)c2C)c1` was tested, and the max activation was -11.9% (inactive).
